Results reported in PubChem BioAssay AID720690 (Broad Institute, 2013).
Measured potencies and affinities stand elsewhere. Activity calls are given as the source filed them.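 How the source made its calls: active means every repeat run showing a signal drop whose fitted half-maximal concentration is at most twice the top tested concentration; inconclusive means repeat runs disagree, or flat partial drop, or poor fit; inactive means the rest.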

Assay: HEK293T cytotoxicity, dose response, cytotoxicity control for miR-122 modulator project, cell-based, activator set, cherry-pick (AID 720690)
Conditions: HEK293T viability, CellTiter-Glo luminescence, 48 h; series mostly up to 26 µM

Row | Structure (SMILES) | outcome
1 | CCC(=O)N(C)C[C@@H]1[C@@H](c2ccccc2)[C@H](CO)N1Cc1cccnc1 | inactive
2 | Cc1nn(C)cc1NC(=O)C[C@H]1CC[C@@H]2[C@H](COc3ccc(NC(=O)Nc4cccc(Cl)c4)cc3C(=O)N2C)O1 | inactive
3 | CCN(C[C@H]1N[C@@H](CO)[C@@H]1c1ccc(C2=CCCC2)cc1)C(=O)c1ccncc1 | inactive
4 | COCC(=O)Nc1ccc2c(c1)C(=O)N(C)[C@@H]1CC[C@H](CC(=O)NCCCN(C)C)O[C@H]1CO2 | inactive
5 | COC(=O)C[C@@H]1CC[C@@H]2[C@@H](COc3ccc(NS(=O)(=O)c4ccccc4F)cc3C(=O)N2C)O1 | inactive
6 | C/C=C/c1ccc2c(c1)O[C@H](CN(C)C(=O)NCCC)[C@H](C)CN([C@@H](C)CO)S2(=O)=O | inactive
7 | C/C=C/c1ccc([C@H]2[C@H](CO)N[C@@H]2CN(CC)C(=O)c2cccnc2)cc1 | inactive
8 | CCCNC(=O)C[C@@H]1CC[C@H]2[C@@H](COc3ccc(NC(=O)c4ccc(C(F)(F)F)cc4)cc3C(=O)N2C)O1 | inactive
9 | CCCC(=O)Nc1ccc2c(c1)C(=O)N(C)[C@@H]1CC[C@H](CC(=O)Nc3cn(C)nc3C)O[C@@H]1CO2 | inactive
10 | CO[C@H]1CN(C)C(=O)c2cc(NC(C)=O)ccc2OC[C@@H](C)N(C(=O)CC2CC2)C[C@H]1C | inactive
11 | C[C@@H]1CN([C@@H](C)CO)S(=O)(=O)c2ccc(C3=CCCCC3)cc2O[C@@H]1CN(C)C(=O)Cc1ccncc1 | inactive
12 | C/C=C/c1ccc([C@H]2[C@@H](CO)N[C@@H]2CN(CC(C)C)C(=O)c2ccccn2)cc1 | inactive
13 | CCCNC(=O)C[C@H]1CC[C@@H]2[C@H](COc3ccc(NS(=O)(=O)c4ccccc4C)cc3C(=O)N2C)O1 | inactive
14 | OCc1ccc(-c2nn(Cc3ccccc3)c3ccccc23)o1 | inactive
15 | O=C(Nc1ccccc1N1CCN(C(=O)c2ccc(Cl)cc2)CC1)c1cccnc1 | inactive
16 | C[C@@H]1CN([C@@H](C)CO)S(=O)(=O)c2ccc(C#Cc3ccncc3)cc2O[C@@H]1CN(C)C(=O)C1CCOCC1 | inactive
17 | CCOc1ccc(C(CCc2ccccc2)NC(=O)c2ccccc2F)cc1OCC (centres undefined) | inactive
18 | O=C(Nc1ncc(Cc2cccc(C(F)(F)F)c2)s1)c1ccc(-c2cccc([N+](=O)[O-])c2)o1 | inactive
19 | CN1C(=O)c2cc(NC(=O)c3ccccc3F)ccc2OC[C@H]2O[C@H](CC(=O)NCc3ccc4c(c3)OCO4)CC[C@@H]21 | inactive
20 | COCCN(C[C@H]1[C@@H](c2ccccc2)[C@H](CO)N1C(=O)C1CCC1)C(C)=O | inactive

Row | Structure (SMILES) | outcome
21 | Cc1cc(C)nc(NS(=O)(=O)c2ccc(NC(=S)NC(=O)C3CCCC3)cc2)n1 | inactive
22 | COC(=O)C[C@H]1CC[C@H]2[C@H](COc3ccc(NC(=O)c4cscn4)cc3C(=O)N2C)O1 | inactive
23 | C/C=C/c1ccc([C@H]2[C@@H](CO)N(Cc3ccccn3)[C@@H]2CNC(=O)CC)cc1 | inactive
24 | CC(=O)Nc1ccc2c(c1)C(=O)N(C)[C@H]1CC[C@H](CC(=O)NC3CCCCC3)O[C@@H]1CO2 | inactive
25 | CNC(=O)C[C@@H]1CC[C@@H]2[C@H](COc3ccc(NC(=O)NC(C)C)cc3C(=O)N2C)O1 | inactive
26 | CCCNC(=O)Nc1ccc2c(c1)C(=O)N(C)[C@@H]1CC[C@@H](CC(=O)NCC3CCCCC3)O[C@@H]1CO2 | inactive
27 | CC(C)C#Cc1ccc2c(c1)O[C@H](CN(C)C(=O)c1ccncc1)[C@H](C)CN([C@H](C)CO)S2(=O)=O | inactive
28 | C[C@@H]1CN([C@@H](C)CO)C(=O)Cc2cc(NC(=O)Nc3ccc(C(F)(F)F)cc3)ccc2O[C@H]1CN(C)CC1CCCCC1 | inactive
29 | COCC(=O)NC[C@H]1[C@@H](c2ccc(C3=CCCC3)cc2)[C@H](CO)N1C(=O)C1CC1 | inactive
30 | CC(=O)N(C)C[C@H]1Oc2cc(C#Cc3ccc(F)cc3)ccc2S(=O)(=O)N([C@H](C)CO)C[C@H]1C | inactive
31 | C/C=C/c1ccc2c(c1)O[C@H](CN(C)C(=O)Nc1cccc(F)c1)[C@H](C)CN([C@@H](C)CO)S2(=O)=O | inactive
32 | CN1C(=O)c2cc(NC(=O)Cc3ccccc3)ccc2OC[C@@H]2O[C@@H](CC(=O)NCc3ccc(Cl)cc3)CC[C@H]21 | inactive
33 | C/C=C/c1ccc([C@H]2[C@@H](CO)N[C@@H]2CN(C(=O)c2ccccc2F)C(C)C)cc1 | inactive
34 | C[C@H]1CN([C@@H](C)CO)C(=O)c2cc(C#CC3CCCC3)cnc2O[C@H]1CN(C)C(=O)Cc1ccccn1 | inactive
35 | CN1C(=O)c2cc(NC(=O)c3cccc(F)c3)ccc2OC[C@@H]2O[C@H](CC(=O)O)CC[C@@H]21 | inactive
36 | Cc1cnc(NC(=O)c2cc3c(C)nn(-c4ccccc4)c3s2)s1 | inactive
37 | CC(=O)N(C)C[C@@H]1[C@@H](c2ccc(-c3cccc(C#N)c3)cc2)[C@H](CO)N1C(C)=O | inactive
38 | Cc1noc(C)c1NC(=O)N(C)C[C@@H]1Oc2cc(C#CCC3CCCC3)ccc2S(=O)(=O)N([C@@H](C)CO)C[C@@H]1C | inactive
39 | C/C=C/c1ccc([C@H]2[C@@H](CO)N[C@@H]2CN(CC)C(=O)CN2CCOCC2)cc1 | inactive
